This is an account of results in ChEMBL document CHEMBL3988442, “University of Dundee, Small-Polar-MMV Screening Library” (2021).

About 13,000 (27%) of roughly 48,000 compounds showed an effect of 50% or more. This is one part of the list.

The assay concerns Wolbachia pipientis. The experiment in a line: Anti-Wolbachia Cell-Based Screen. Type of assay: functional. On the set-up: scale not given: in the data most compounds retested in dose-response had high values. The conditions noted are these: 5 µM.
On to `CCS(=O)(=O)N1CCC2(CN(c3cc(OC)ncn3)C2)C1`, for which the “Percent Effect” value came out at -9.777%. As for `CC(Oc1ccc(F)c(F)c1)C(=O)N(CC(N)=O)C1CCCC1` (stereo not given), the “Percent Effect” value was 5.493%.

Consider `CCO[C@@H]1CO[C@@]2(CCCN(S(=O)(=O)c3cccnc3)C2)C1.O=C(O)C(F)(F)F`, for which the “Percent Effect” value turned out to be -5.792%. With `CC(C)(C)OC(=O)N1CCCCC(NC(=O)CCc2cccnc2)C1` (stereo not given), the “Percent Effect” value is 15.24%. With `Cc1ccc(N2Cc3nc(=O)[nH]n3C2=O)cc1` the figure was -1.797%; with `CC(C)Oc1ccc(CN2CCCC(N3CCOCC3)C2)cc1CO` (stereo not given), -0.1551%; with `CC(=O)Nc1nc(C(=O)N2CCC(Nc3cccnn3)CC2)cs1`, -3.618%. `O=C(O)[C@@H]1CN(C2CCCC2)C[C@H]1C1CC1`: the “Percent Effect” value is listed as -8.244%. `Cc1ccc(-c2nnc(CN3CCNC(=O)C3)o2)cc1`: the “Percent Effect” value is listed as -29.77%. With `O=C(c1cscn1)N1CCn2cnc(COCC3CC3)c2C1` the figure was -4.402%; with `O=C(CC1CCc2ccccc21)NCCSc1ccccn1` (stereo not given), -6.128%. As for `OCCC1CN(C2CCC2)CCN1C1CCCC1` (stereo not given), the “Percent Effect” value is reported as 7.142%. `C1=CCN(c2nc(CC3CC3)nc3c2CCN(C2CCOCC2)CC3)C1`: the “Percent Effect” value was determined as -5.944%. With `CC(C)C(=O)NCCc1cc2nc(-c3ccncc3)ccn2n1` the figure was 130.4%; with `Cn1cc(CN2CCC(c3cc(CCO)[nH]n3)C2)cn1` (stereo not given), 135.9%; with `O=C(Nc1nncs1)NC1CCOc2ccccc21` (stereo not given), 13.17%. Take `Cc1nc(C2CCCN2Cc2ccc(S(=O)(=O)N(C)C)o2)no1` (stereo not given): the “Percent Effect” value is recorded as 115.8%. With `c1ccc(CN2CCC(NCCc3ccc4c(c3)CCO4)CC2)nc1` the figure was 2.392%.

With `CCN(c1ccccc1)S(=O)(=O)c1cc(C(=O)O)cc2c1CCC2`, the “Percent Effect” value was 1.015%. For `O=C(CN1CCCCC1Cn1cncn1)NCCc1ccc(F)cc1` (stereo not given) the value was -1.768%; for `c1ccc2c(N3CCCCC3Cn3cncn3)ncnc2c1` (stereo not given), -5.98%; for `CCN(CC)S(=O)(=O)N(C)Cc1ccc2c(c1)OCCO2`, 104.5%. In the case of `CCN(CC)C(=O)CN1CCCC(c2nc(C)c3c(n2)N(C)CCC3)C1` (stereo not given), the “Percent Effect” value came out at 160%. Consider `Cc1cc(C)cc(OCCNC(=O)C(C)Sc2nncn2C)c1` (stereo not given), for which the “Percent Effect” value is recorded as -3.054%. For `COc1ccccc1-c1ncc(CN2CCCC(CCC(N)=O)C2)s1` (stereo not given) the value was 16.75%; for `CNC(=O)c1nc(CN2CCOC(C(F)(F)F)C2)no1` (stereo not given), -14.11%; for `CCc1ccc(C(=O)O)cc1S(=O)(=O)Nc1ccc(=O)n(C)c1`, -7.326%. As to `COc1nc(C)ccc1CNC(=O)NC(C)(C)c1ncc(C)s1`, the “Percent Effect” value was 40.1%. For `Cc1nc(C)n(CC2CCCN2CCCOc2ccc(F)cc2)n1` (stereo not given) the value was 2.053%; for `COc1ccc2c(c1)CCCN2C(=O)CN1CCOC(C)C1` (stereo not given), -7.941%.

As to `O=C(c1cscn1)N1CC[C@H]2C[C@H](c3nnc(C4CC4)o3)O[C@@H]2C1`, the “Percent Effect” value amounted to 101.5%. With `COCCN1C[C@@H](C)[C@@]2(COCCN(C(=O)Cc3ccccc3)C2)C1.O=C(O)C(F)(F)F` the figure was -3.108%; with `O=C(O)C(F)(F)F.c1cc(CN2CCO[C@H]3[C@H](OCC4CCOCC4)CC[C@@H]32)co1`, 111.9%; with `C[C@@H]1CN(C(=O)Cc2ccsc2)C[C@]12CCN(CCN(C)C)C2=O`, 171.4%.

`Cc1nc(CO[C@H]2CN(C(=O)c3cccn3C)[C@@H]3COC[C@H]23)cs1.O=C(O)C(F)(F)F`: the “Percent Effect” value is on record as -15.2%. As for `Cc1ccccc1C(CC(=O)NCc1n[nH]c(N)n1)c1ccccc1` (stereo not given), the “Percent Effect” value is reported as -7.585%. For `Cc1cnn(Cc2cc(F)ccc2F)c1NC(=O)C1COCCO1` (stereo not given) the value was -3.747%; for `Cn1cc(CN2C[C@@H]3COC[C@]3(C(=O)NCCc3ccccc3)C2)cn1.O=C(O)C(F)(F)F`, 92.46%; for `CNc1cccc(CC2COCCN(C(=O)c3cncs3)C2)n1` (stereo not given), 126.5%. For `Cc1ccc(CN2CC(C(=O)NCC3CC3)C3(CCOCC3)C2)s1.O=C(O)C(F)(F)F` (stereo not given) the value was 9.43%. `CCC(C(=O)NCc1cccnc1)N(c1cccc(C)c1)S(C)(=O)=O` (stereo not given): the “Percent Effect” value amounted to -6.23%.

Regarding `CC(C)Cc1cc(NC(=O)c2n[nH]c3ccccc23)n(C)n1`, the “Percent Effect” value came to 100%. As for `CCc1cnc(C)nc1N1CCN(C(N)=O)CC1`, the “Percent Effect” value is on record as -3.33%.

Regarding `CN(C)C1CCN(C(=O)C2SCCc3ccccc32)CC1` (stereo not given), the “Percent Effect” value worked out at -22.58%.

For the compound `COCCC(C)NC(=O)N1CCSC(C)(C)C1` (stereo not given), the “Percent Effect” value was -17.32%. In the case of `Cc1noc(C)c1CNC(=O)N1CCC(CN2CCC(C)CC2)CC1`, the “Percent Effect” value is on record as 0.5097%. With `CN1CCC(C(=O)N2CCCN(c3cccnn3)CC2)C1` (stereo not given) the figure was -4.749%; with `CC(NCCn1cccn1)c1ccc(F)cc1F` (stereo not given), 14.02%; with `O=C(O)[C@H]1OCC(=O)N(Cc2cccc(F)c2)[C@@H]1c1ccc(Cl)cc1`, 104.6%. For `CCN(C(=O)c1cc(C)nc2ccccc12)C1CC(=O)NC1=O` (stereo not given) the value was 9.266%. In the case of `CCNc1cc2c(nn1)CCN(C(=O)C1COc3ccccc3C1)C2` (stereo not given), the “Percent Effect” value is given as 3.402%. For `O=C(O)C(F)(F)F.O=C1CCCN1Cc1nnn2c1CN(c1cccnc1)CCC2` the value was 87.49%. For `Cc1cc(C(=O)NCC(c2ccccc2Cl)N2CCOCC2)on1` (stereo not given) the value was -6.198%. For `CC(NC(=O)c1cccnc1N(C)C)c1ccccc1Br` (stereo not given) the value was 9.946%. On to `COc1ccc(CN2CCOC(CCc3ccnc(N)c3)C2)cc1` (stereo not given), for which the “Percent Effect” value came out at 124.3%.

`CCN(CC)C(=O)CCNC(=O)Cc1nc(-c2ccco2)oc1C`: the “Percent Effect” value is given as 11.44%. With `CCOC(=O)N1CC(=O)N(Cc2cccc(OC)c2OC)CC(O)C1` (stereo not given) the figure was 107.9%. With `N#CCCN(C(=O)COC1CCCC1)C1CC1` the figure was -11.78%; with `Cc1nc(CCNC(=O)NCc2cccc(N(C)C)n2)cs1`, 98.24%; with `Cc1n[nH]cc1CNC1(Cc2ccc(Br)cc2)CCCCC1`, 13.31%. With `O=C(O)C(F)(F)F.O=C(c1cnccn1)N1CC2(CCN(Cc3ccsc3)C2)C1` the figure was 96.61%. For `CN(C)c1nccc(-c2c[nH][nH]c2=O)n1`, the “Percent Effect” value is 105.1%. `CNc1ncc(CN2CCC(c3nnsc3S(C)(=O)=O)CC2)cn1`: the “Percent Effect” value is 122%. For `Cc1ccc(C(O)CNC(=O)CCCc2ccccn2)o1` (stereo not given) the value was -12.57%; for `O=C(Nc1c(F)cccc1F)N1CC(c2nc(C3CC3)no2)C1`, 16.35%. In the case of `CCc1ccc(O)c(C(=O)NC2CCN(S(=O)(=O)CC)CC2)c1`, the “Percent Effect” value is recorded as -4.06%.

Consider `CC(=O)Nc1ccccc1Sc1nc(Br)nn1C`, for which the “Percent Effect” value worked out at 114.6%. Consider `CN(c1ccc(F)c(F)c1)S(=O)(=O)c1cc2c(c(C(=O)O)c1)OCCO2`, for which the “Percent Effect” value is given as -16.04%. For `O=C(Cc1ccccn1)NCC1OCCc2cn(CC3CC3)nc21.O=C(O)C(F)(F)F` (stereo not given) the value was -22.67%; for `COCCN1CC(Nc2nc(C(C)C)nc3c2cnn3C)CC1=O` (stereo not given), 0.2406%. For `CC(C)c1nc2c(n1C)CCN(CC(=O)Nc1nccs1)C2` the value was -1.818%; for `COCCOc1ccc(S(=O)(=O)Nc2cccc(O)c2F)cc1C`, -10.79%. For `Cn1cc(-c2ncc3c(c2C(=O)O)CCN(Cc2ccccn2)C3)cn1.O=C(O)C(F)(F)F.O=C(O)C(F)(F)F` the value was 106.1%; for `CCC(=O)N1CCC(c2nnc(Cn3cccn3)n2C2CC2)CC1`, 6.186%.

Take `COc1ccc(CN2C[C@@H]3CN(C(=O)c4ccsc4)C[C@@H]3C2=O)cc1`: the “Percent Effect” value came to -7.26%. With `O=C(NC[C@H]1OC[C@@H]2CCN(c3ccccn3)C[C@@H]21)c1ccco1` the figure was -8.109%; with `O=C(N1CCCC(n2cncn2)C1)C1(c2cccc(F)c2)CCCC1` (stereo not given), 112.9%. Consider `COc1cc(NC(=O)C2CC(=O)N(c3cccc(Br)c3)C2)ncn1` (stereo not given), for which the “Percent Effect” value was -7.851%.

For the compound `Cn1nccc1C(=O)NCCN1CCC(O)(c2ccc(F)cc2)CC1`, the “Percent Effect” value is listed as 137.8%. Consider `COCCCN1CC2(CCCN(c3ncnc4[nH]cnc34)C2)CCC1=O` (stereo not given), for which the “Percent Effect” value is -3.857%. With `C[C@@H]1CN(CCCOc2ccc(F)cc2)CC[C@@]1(O)C1CCOCC1`, the “Percent Effect” value worked out at 97.34%. For `Cc1noc(C)c1C(=O)NCc1cc[nH]n1` the value was -8.617%; for `O=C(Nc1ccccn1)NC1CCN(c2ccccc2OC(F)F)C1` (stereo not given), -25.38%. For `CCOC(=O)NCC(=O)Nc1nc2ccccc2n1C(C)(C)C` the value was 17.02%; for `Cc1ccc(-n2nnc(C(=O)NCC3CCCCC3)n2)cc1`, 3.646%; for `CCc1nc(C2CCCN2c2ncc(Br)cn2)no1` (stereo not given), -1.956%. For `Cc1occc1C(=O)N1CCC2(CCCN(Cc3cccs3)C2)C1.O=C(O)C(F)(F)F` (stereo not given) the value was -3.04%; for `CN(C)CCNCC1(O)CCCN(Cc2cccc(F)c2F)C1=O` (stereo not given), -8.676%.

On to `CCN1CC2(CC1=O)CN(Cc1ccco1)CCN(C(=O)N(C)C)C2.O=C(O)C(F)(F)F` (stereo not given), for which the “Percent Effect” value was 1.855%.

Take `Cc1cc(C(=O)N2CCCC2)ccc1NCc1nc(CC(C)C)no1`: the “Percent Effect” value is given as 81.12%. With `COc1cc(N2CCCn3cnc(COCCO)c3C2)ncn1` the figure was -11.76%; with `CC1CCCN(CCCNC(=O)c2cn(C)nc2-c2cccnc2)C1` (stereo not given), -7.015%; with `COc1cc(CO)ccc1OCc1nc(C2CC2)no1`, 5.46%.

For `Cn1cc(CN2CC[C@@H](NS(C)(=O)=O)[C@@H]2Cc2cccnc2)cn1.O=C(O)C(F)(F)F.O=C(O)C(F)(F)F`, the “Percent Effect” value is listed as 0.0713%.

Take `Cc1cc(=O)n(CC(=O)NCC2CCCO2)c(-c2cccc(Cl)c2)n1` (stereo not given): the “Percent Effect” value is recorded as 14.67%. Consider `CC(C)c1noc(CS(=O)(=O)CC(=O)NCc2cccs2)n1`, for which the “Percent Effect” value was -1.009%. For `Cc1noc(C)c1CN1CCn2cc(CN3CCOCC3)nc2C1` the value was 95.37%.

As to `CCCc1nc(CN2CCCC2Cn2cncn2)cs1` (stereo not given), the “Percent Effect” value is listed as 0.1257%. Regarding `Cc1cc(C)c2c(N(C)CC3CCN(CC(C)C)C3)ncnc2n1` (stereo not given), the “Percent Effect” value is 16%. For `CN1CCCC[C@@H]2[C@H]1[C@@H](c1ccccc1)CCN2C(=O)c1ccccn1` the value was 98.54%; for `Cc1ccc(CN2CCc3ncnc(-c4ccc(F)cc4)c3CC2)o1.O=C(O)C(F)(F)F`, -0.3748%; for `COc1ccccc1-c1c[nH]c(C2CCCN2)n1.Cl.Cl` (stereo not given), -20.8%.

On to `Cc1cnc(N2CCCC(c3ccccc3)C2)nc1-c1ncnn1C` (stereo not given), for which the “Percent Effect” value was -17.16%. As for `CCN(CC)CCC(=O)NCc1cc2n(n1)CCN(C(=O)N(C)C)C2`, the “Percent Effect” value was -4.405%. With `O=C(O)C(F)(F)F.O=C(O)c1c(NC2CCC2)ncc2c1CCN(C1CCOC1)C2` (stereo not given) the figure was -12.61%.
